Assay results reported in PubChem BioAssay.
Several values for one entry are separate records, joined by “and”; a condition that tells them apart may be missing. Identical values can stand only once. Results filed as inconclusive are left out. Activity calls are given as the source filed them.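 Rule for the calls, unless noted: active = normalized viability below 100% at a tested concentration; inactive = the rest.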

Assays:
[1] = growth inhibition of DIPG glioma cells, dose response, cell-based, SU-DIPG-XIII, MIPE4.0, CellTiter-Glo, qHTS (AID 1347061; cut-off not given, nearly all actives have AC50 up to about 37 µM;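 note: cells exposed to compound for 48 hours before readout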); details: SU-DIPG-XIII viability, CellTiter-Glo ATP luminescence
[2] = SU-DIPG-VI glioma cell viability, MIPE4.0 library, CellTiter-Glo luminescence, qHTS (AID 1347066; cut-off not given, nearly all actives have AC50 up to about 30 µM;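 note: cells exposed to compound for 48 hours before readout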); details: CellTiter-Glo ATP luminescence
[3] = SU-DIPG-XXV glioma cell viability, MIPE5.0 library, qHTS (AID 1347068; cut-off not given, nearly all actives have IC50 up to about 30 µM)
[4] = sensitizers of A549 cells to miR-34 induction, primary screen, imaging, A549 dox-inducible miR-34, nuclei and caspase counts (AID 1347080;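 active = compounds whose cell count with miR-34 switched on is under 0.7 times the count with it off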); details: A549 miR-34 inducible, Hoechst nuclei count, 48 h
[5] = modifiers of HSF1 nuclear foci, imaging, Selleck Cancer Library (AID 1347162; in the data active = plate-normalised HSF1 focus index below about 0.46); details: human cells, at 10 µM; SSMD: measured here: HSF1 foci SSMD mean; cell count: measured here: cell number; plate-normalised HSF1 focus index: stronger effect = lower value
[6] = survival rescue of mitochondrial mutant cells in low glucose, primary screen, MELAS cybrids, Rieske KO mouse fibroblasts, CellTiter-Glo (AID 1508586;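 active = mean z-score across replicates of 1.96 or higher in either the MELAS or the Rieske mutant cell line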;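 note: z relative to plate mean and SD of compound and empty wells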)
[7] = ovarian cancer cell viability with rucaparib, profiling panel, oncology-focused library, rucaparib conditional (AID 1508598); details: patient-derived ovarian cancer cells, CellTiter-Glo viability, 144 h, stronger effect = lower value
[8] = LFS_MB_P medulloblastoma growth inhibition, cell-based, chromothripsis tumors, cisplatin or BGB combos (AID 1671449; in the data active = inhibition above about 80%;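 note: cells exposed for 96 hours; 0% = vehicle DMSO and 100% = killing by high DMSO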); details: LFS_MB_P medulloblastoma cells
[9] = HDN33 neuroblastoma growth inhibition, cell-based, chromothripsis tumors, cisplatin or BGB combos (AID 1671450; in the data active = inhibition above about 80%;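 note: cells exposed to compound for four days; 0% = vehicle DMSO and 100% = cell killing by high DMSO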); details: HDN33 neuroblastoma cells, stronger effect = higher value
[10] = ICB984 medulloblastoma cell growth inhibition, synergistic combos for chromothripsis tumors, cisplatin or BGB combos (AID 1671451; call rule not given here;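 note: cells exposed for 96 hours before readout; 0% = vehicle DMSO and 100% = killing by high DMSO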); details: ICB984 medulloblastoma cells, drug combinations, stronger effect = higher value
[11] = HTB85 osteosarcoma cell growth inhibition, synergistic combos for chromothripsis tumors, BGB or cisplatin IC20 combos (AID 1671453; in the data active = inhibition above about 80%;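 note: cells exposed for 96 hours before readout; 0% = vehicle DMSO and 100% = high DMSO killing control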); details: HTB85 osteosarcoma cells, drug combinations, stronger effect = higher value
[12] = MDA-MB-436 breast carcinoma cell growth inhibition, synergistic combos for chromothripsis tumors, BGB or cisplatin combos (AID 1671458; call rule not given here;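 note: cells exposed for 96 hours; 0% = vehicle DMSO and 100% = killing by high DMSO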); details: MDA-MB-436 breast carcinoma growth inhibition, drug combinations, stronger effect = higher value
[13] = growth inhibition of BT084 medulloblastoma cells, cell-based, ICGC_MB145, cisplatin and BGB IC40 combos (AID 1671461; in the data active = inhibition above about 80%;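 note: cells exposed to drugs for 96 hours; 0% = vehicle DMSO and 100% = high DMSO full killing control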); details: drug combinations, stronger effect = higher value
[14] = growth inhibition of RCMB18 medulloblastoma cells, cell-based, cisplatin and BGB IC40 combos (AID 1671462; in the data active = inhibition above about 80%;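 note: cells exposed to compound for four days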); details: stronger effect = higher value
[15] = growth inhibition of CRL1545 osteosarcoma cells, cell-based, cisplatin and BGB IC20 combos (AID 1671464; in the data active = inhibition above about 80%;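 note: cells exposed to compound for 96 hours before readout; 0% = vehicle DMSO and 100% = high DMSO killing control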); details: stronger effect = higher value
[16] = measured here: with BGB IC20 combination, at 0.5 µM
[17] = measured here: with cisplatin IC20 combination, at 0.5 µM

CN(C)Cc1ccc(-c2nc3cccc4c3n2CCNC4=O)cc1
AC50 [1]: 18.7 µM (active)
outcome [2]: inactive
outcome [3]: inactive
fold change ([4]; stronger effect = lower value, cell number ratio, induced over uninduced): 0.89 (inactive)
fold change ([4]; measured here: relative caspase fold change +Dox/-Dox): 1.02
cell count ([4]; measured here: total cells with miR-34 induction, stronger effect = lower value): 6740
cell count ([4]; measured here: total cells without miR-34 induction): 7560
SSMD [5]: -0.246
cell count [5]: 7430
plate-normalised HSF1 focus index [5]: 0.994 (inactive)
z-score ([6]; MELAS cybrid survival, CellTiter-Glo 48 h, stronger effect = higher value): -0.319 (inactive)
z-score ([6]; Rieske KO mouse fibroblast survival, CellTiter-Glo 72 h): -0.0135
viability ([7]; at 0.000305 µM, OCI-C5x cells, with rucaparib 10 µM, 100% = cells with rucaparib alone): 114% (inactive)
viability ([7]; at 0.000305 µM, OCI-C5x cells, without rucaparib): 127% (inactive)
viability ([7]; at 0.000305 µM, OCI-P5x cells, with rucaparib 20 µM, 100% = cells with rucaparib alone): 98.3% (active)
viability ([7]; at 0.000305 µM, OCI-P5x cells, without rucaparib): 118% (inactive)
viability ([7]; at 0.00122 µM, OCI-C5x cells, with rucaparib 10 µM, 100% = cells with rucaparib alone): 111% (inactive)
viability ([7]; at 0.00122 µM, OCI-C5x cells, without rucaparib): 142% (inactive)
viability ([7]; at 0.00122 µM, OCI-P5x cells, with rucaparib 20 µM, 100% = cells with rucaparib alone): 98.2% (active)
viability ([7]; at 0.00122 µM, OCI-P5x cells, without rucaparib): 119% (inactive)
viability ([7]; at 0.00488 µM, OCI-C5x cells, with rucaparib 10 µM, 100% = cells with rucaparib alone): 109% (inactive)
viability ([7]; at 0.00488 µM, OCI-C5x cells, without rucaparib): 121% (inactive)
viability ([7]; at 0.00488 µM, OCI-P5x cells, with rucaparib 20 µM, 100% = cells with rucaparib alone): 102% (inactive)
viability ([7]; at 0.00488 µM, OCI-P5x cells, without rucaparib): 115% (inactive)
viability ([7]; at 0.0195 µM, OCI-C5x cells, with rucaparib 10 µM, 100% = cells with rucaparib alone): 110% (inactive)
viability ([7]; at 0.0195 µM, OCI-C5x cells, without rucaparib): 128% (inactive)
viability ([7]; at 0.0195 µM, OCI-P5x cells, with rucaparib 20 µM, 100% = cells with rucaparib alone): 97% (active)
viability ([7]; at 0.0195 µM, OCI-P5x cells, without rucaparib): 111% (inactive)
viability ([7]; at 0.0781 µM, OCI-C5x cells, with rucaparib 10 µM, 100% = cells with rucaparib alone): 112% (inactive)
viability ([7]; at 0.0781 µM, OCI-C5x cells, without rucaparib): 136% (inactive)
viability ([7]; at 0.0781 µM, OCI-P5x cells, with rucaparib 20 µM, 100% = cells with rucaparib alone): 89.9% (active)
viability ([7]; at 0.0781 µM, OCI-P5x cells, without rucaparib): 107% (inactive)
viability ([7]; at 0.313 µM, OCI-C5x cells, with rucaparib 10 µM, 100% = cells with rucaparib alone): 117% (inactive)
viability ([7]; at 0.313 µM, OCI-C5x cells, without rucaparib): 118% (inactive)
viability ([7]; at 0.313 µM, OCI-P5x cells, with rucaparib 20 µM, 100% = cells with rucaparib alone): 88.6% (active)
viability ([7]; at 0.313 µM, OCI-P5x cells, without rucaparib): 101% (inactive)
viability ([7]; at 1.25 µM, OCI-C5x cells, with rucaparib 10 µM, 100% = cells with rucaparib alone): 109% (inactive)
viability ([7]; at 1.25 µM, OCI-C5x cells, without rucaparib): 121% (inactive)
viability ([7]; at 1.25 µM, OCI-P5x cells, with rucaparib 20 µM, 100% = cells with rucaparib alone): 88.7% (active)
viability ([7]; at 1.25 µM, OCI-P5x cells, without rucaparib): 92.1% (active)
viability ([7]; at 5 µM, OCI-C5x cells, with rucaparib 10 µM, 100% = cells with rucaparib alone): 120% (inactive)
viability ([7]; at 5 µM, OCI-C5x cells, without rucaparib): 114% (inactive)
viability ([7]; at 5 µM, OCI-P5x cells, with rucaparib 20 µM, 100% = cells with rucaparib alone): 78.4% (active)
viability ([7]; at 5 µM, OCI-P5x cells, without rucaparib): 83.9% (active)
inhibition ([8]; at 0.5 µM, stronger effect = higher value): -24.1% (inactive) and -21.5% (inactive)
inhibition ([8]; measured here: combination with BGB IC20, at 0.005 µM): -9.73% and -22%
inhibition ([8]; measured here: combination with BGB IC40, at 0.005 µM): 64% and -31.1%
inhibition ([8]; measured here: combination with BGB IC40, at 0.05 µM): -13% and -56%
inhibition ([8]; measured here: combination with cisplatin, at 0.5 µM, stronger effect = higher value): -37.5% and -16.8%
inhibition ([8]; measured here: combination with cisplatin, at 5 µM, stronger effect = higher value): -29.7% and -74.4%
inhibition ([9]; BGB combo, at 5 µM): -26.8% and -18.6%
inhibition ([9]; at 0.5 µM): -1.23% (inactive) and -27.1% (inactive)
inhibition ([9]; cisplatin combo, at 5 µM): 6.93% and -10.3%
inhibition [9, 16]: -13.1% and -21.5%
inhibition [9, 17]: 15.7% and -26.9%
inhibition ([9]; single agent, at 5 µM): -4.63% and 68.3%
inhibition ([10]; BGB IC20 combo, at 0.005 µM): -1.21% and 16.5%
inhibition ([10]; BGB IC40 combo, at 0.005 µM): -19.6% and -25.1%
inhibition ([10]; BGB IC40 combo, at 0.05 µM): -33.7% and -42.1%
inhibition ([10]; at 0.5 µM): -15.4% (inactive) and -23.9% (inactive)
inhibition ([10]; cisplatin combo, at 0.05 µM): -40.7% and -47.2%
inhibition ([10]; cisplatin combo, at 0.5 µM): -18.6%
inhibition ([10]; cisplatin combo, at 5 µM): -4.49% and -37.9%
inhibition ([10]; measured here: 5 uM single agent, at 5 µM): -23% and -7.92%
inhibition ([11]; at 0.5 µM): 17.4% (inactive) and -2.96% (inactive)
inhibition ([11]; measured here: with BGB IC20, at 0.5 µM): 58.8% and -16.5%
inhibition ([11]; measured here: with BGB IC20, at 5 µM): 10.8% and 1.62%
inhibition ([11]; measured here: with cisplatin IC20, at 0.5 µM): -2.97% and 1.8%
inhibition ([11]; measured here: with cisplatin IC20, at 5 µM): 2.38% and -10.9%
inhibition ([11]; single agent, at 5 µM): 7.8% and -6.63%
inhibition ([12]; at 0.5 µM): -0.12% (inactive) and 3.53% (inactive)
inhibition ([12]; measured here: BGB combination, at 0.5 µM): -12.4% and -11.3%
inhibition ([12]; measured here: BGB combination, at 5 µM): -14% and -5.01%
inhibition ([12]; measured here: cisplatin combination, at 0.5 µM): 2.29% and 7.08%
inhibition ([12]; measured here: cisplatin combination, at 5 µM): -4.32% and 2.44%
inhibition ([13]; at 0.5 µM): -6.05% (inactive) and -22.2% (inactive)
inhibition ([13]; cisplatin combination, at 0.5 µM): -18.4% and -65.7%
inhibition ([13]; cisplatin combination, at 5 µM): -58.6% and -32.7%
inhibition ([13]; measured here: BGB IC40 combination 0.05 uM, at 0.05 µM): -19.6% and 43.4%
inhibition ([13]; single agent, at 5 µM): -6.92% and -7.26%
inhibition ([14]; at 0.5 µM): -9.62% (inactive) and -41.4% (inactive)
inhibition ([14]; cisplatin combo, at 5 µM): -40.6% and -33.3%
inhibition ([14]; measured here: BGB IC40 combination, at 0.05 µM): -1.87% and -3.35%
inhibition ([14]; measured here: combination with cisplatin, at 0.5 µM): -15.6% and -104%
inhibition ([14]; single agent, at 5 µM): -19.5% and -24.5%
inhibition ([15]; at 0.5 µM): 4.03% (inactive) and 11.8% (inactive)
inhibition [15, 16]: -8.48% and 3.96%
inhibition [15, 17]: 8.84% and 14.3%
inhibition ([15]; single agent, at 0.05 µM): 17.2% and 13.3%
inhibition ([15]; single agent, at 5 µM): -17.9% and -17.8%
